# Bioassay records deposited in PubChem by Johns Hopkins Ion Channel Center.
# CHT PAM = CHT positive allosteric modulators, primary screen, cell-based, membrane potential dye, choline EC20 | High affinity choline transporter 1 (Homo sapiens), Q9GZV3 | hit rate 0.49% among 310,000 | CHT-expressing cells; stronger effect = higher value; LV-AA mutant CHT in HEK293 cells | B-score at 10 µM;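 active means initial fluorescence not abnormally high and integrated response B-score, plate-corrected, over 3 SD above library mean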
# Target sequence (Q9GZV3 whole entry, looked up): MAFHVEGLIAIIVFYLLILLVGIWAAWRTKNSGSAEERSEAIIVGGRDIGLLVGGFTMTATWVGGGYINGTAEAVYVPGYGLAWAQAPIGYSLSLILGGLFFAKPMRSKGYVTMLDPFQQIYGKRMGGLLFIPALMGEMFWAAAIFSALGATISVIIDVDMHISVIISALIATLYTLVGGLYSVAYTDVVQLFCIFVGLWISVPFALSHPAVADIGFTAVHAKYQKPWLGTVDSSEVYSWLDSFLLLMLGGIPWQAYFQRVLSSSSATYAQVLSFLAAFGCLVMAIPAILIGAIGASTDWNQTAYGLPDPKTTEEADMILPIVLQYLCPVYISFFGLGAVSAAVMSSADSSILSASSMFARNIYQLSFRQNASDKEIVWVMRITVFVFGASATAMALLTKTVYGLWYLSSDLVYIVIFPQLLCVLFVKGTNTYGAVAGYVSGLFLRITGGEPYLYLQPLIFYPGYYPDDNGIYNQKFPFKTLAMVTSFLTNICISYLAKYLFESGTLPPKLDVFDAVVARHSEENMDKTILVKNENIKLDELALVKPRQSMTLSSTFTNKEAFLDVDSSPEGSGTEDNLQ
# TMEM16A inh = TMEM16A chloride channel inhibitors, primary screen, cell-based, HTS; Anoctamin-1 (Mus musculus), Q8BHY3; HEK293 TMEM16A/YFP iodide influx fluorescence, ionomycin; normalized B-score (activity score, 25-100; higher = stronger inhibition) at 10 µM; hit rate 1.2% among 310,000;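 active means ratio plate-corrected score three or more library SD toward inhibition, starting fluorescence score within five deviations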;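 further: score derived from kinetic fluorescence span divided by baseline fluorescence per well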
# TMEM16A act = TMEM16A chloride channel activators or potentiators, primary screen, cell-based, HTS; HEK293 TMEM16A/YFP-H148Q/I152L, iodide quench fluorescence; stronger effect = lower value; B-score at 10 µM; hit rate 0.3% among 340,000;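 active means fluorescence-ratio B-score plate-corrected deviation score at least 3 library SD below zero, with starting fluorescence score within 5 deviations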;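 further: channel opened by trigger with iodide after compound preincubation; score built on the fluorescence ratio of max minus min over baseline; more negative score means more quench and so TMEM16A activation or potentiation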
# CHT inh = inhibitors of human choline transporter CHT; High affinity choline transporter 1 (Homo sapiens), Q9GZV3; CHT-expressing cells, membrane potential dye, choline response; stronger effect = lower value; B-score at 10 µM; hit rate 0.86% among 310,000; AID 488975, 2010;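 active means B-score over 3 SD under the library average, and starting fluorescence ratio not unusually high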;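 further: choline stimulus applied at its EC90 after an EC20 pre-addition; B-score computed on integrated fluorescence ratio after choline addition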
# CHT block conf = CHT inhibitors, confirmation, cell-based, membrane potential dye, duplicate. shares compounds with CHT inh. hit rate 70% among 2,400. CHT activity remaining % of control (stronger effect = lower value), % at 10 µM. AID 493221, 2011. CHT-expressing cells, choline membrane potential dye; LV-to-AA substituted CHT, HEK293 cells;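 active means choline transporter activity left, mean of duplicates at 10 µM, below buffer-only control mean minus 3 SD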;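 further: depolarization triggered by choline at its EC90 following an EC20 pre-addition; 0% = hemicholinium-3 full block and 100% = buffer-only control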
# HEK293 MPD ctr = membrane potential effects in parental HEK293, counter-screen for CHT inhibitor project, cell-based, membrane potential dye; shares compounds with CHT inh; choline response; active = decrease or increase beyond buffer ±3SD; membrane potential ratio readout (active if shifted either direction beyond buffer ±3SD; no single direction) at 10 µM; hit rate 4% among 2,400;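 further: parental cells lack the transporter so any hit is non-specific; ratio is peak minus trough fluorescence over baseline after EC90 choline challenge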
# Numbers without * were called inactive; i = inactive; . = no result shown. Compounds with a hit are over-represented: about 2.3% of the library has one in this group of screens.
SMILES,CHT PAM,TMEM16A inh,TMEM16A act,CHT inh,CHT block conf,HEK293 MPD ctr
O=C(Cn1nc(C(F)(F)F)cc1C1CC1)NCc1ccccc1F,i,i,i,-5.79*,65.0%*,i
CCN1C(=NCCOC)N[C@@H](c2cccc(C(F)(F)F)c2)C(C(=O)OC)=C1C,.,.,i,.,.,.
CCN(CC)CCNC(=O)c1cc2c(=O)n(C)c3ccccc3c2n1C,i,i,i,i,.,.
CC(C)(C)Nc1nc(Cl)nc(N(C#N)CN2C(=O)c3ccccc3S2(=O)=O)n1,i,i,i,-5.64*,57.2%*,i
C=Cn1cc[n+](CC(=O)c2ccc(Cl)cc2)c1,i,i,i,-6.67*,47.9%*,i
COc1ccccc1CN1C[C@@H]2C[C@@H](c3ccccc3OC)N3CCC[C@@]23C1=O,i,i,i,i,.,.
C(=N\Nc1nccc(-c2cccnc2)n1)/c1ccccc1,i,i,i,-12*,i,i
O=C(Nc1ccc2c(c1)OCCO2)c1ccc(S(=O)(=O)N2CCCCC2)cc1,i,i,i,-6.06*,i,i
Cc1ccc(C2=NNC(c3ccc(Cl)cc3)=Nc3ccccc32)o1,i,i,i,i,.,.
CCCN1CCN(CCCNC(=S)Nc2ccc3nc(N4CCN(CC)CC4)cc(C)c3c2)CC1,i,i,i,-6.66*,13.3%*,i
Cc1ccccc1OS(=O)(=O)c1cn(C)c(=O)n(C)c1=O,i,i,i,i,.,.
Cc1cccc(-c2nc(CN3CCCC(C(=O)NC4CCCCC4)C3)c(C)o2)c1 (centres undefined),i,25*,i,-5.75*,i,i
O=C(COc1ccccc1-c1ccccc1)NNC(=O)NC1CCCCC1,i,i,i,-6.32*,33.8%*,i
O=C(NCCCN1CCOCC1)c1ccc(Cl)c(S(=O)(=O)N2CCCCCC2)c1,i,i,i,-8.28*,36.5%*,i
CN(C)c1nc(Nc2ccccc2)nc(N(C)C)n1,i,i,i,i,.,.
NC(=O)c1c(NC(=O)C2CC=CCC2C(=O)O)sc2c1CCCCC2 (centres undefined),i,i,i,i,.,.
CCOc1ccc(S(=O)(=O)NCc2ccc3c(c2)OCO3)cc1NC(C)=O,i,i,i,i,.,.
Cc1ccc(NC(=S)NNC(=O)c2ccccc2O)c(C)c1,i,100*,i,-8.2*,i,i
CCC1=NN2C(=N)/C(=C\c3ccc(SCc4ccco4)o3)C(=O)N=C2S1,i,i,i,-5.25*,i,i
Cc1ccc(OCCSCc2nc3ccccc3[nH]2)cc1,i,i,i,-5.46*,i,i
S=c1nc(-c2sccc2OCc2ccc(Cl)cc2Cl)[nH][nH]1,i,i,i,-5*,69.7%*,i
CCCCOC(=O)n1c(SCC(=O)N(CC)CC)nc2ccccc21,i,i,i,-5.2*,i,i
CCOC(=O)c1sc(=N)n(-c2ccc(OC)cc2)c1C,i,i,i,i,.,.
COc1ccc(C(=O)NCc2ccon2)cc1OC1CCN(C(C)C)CC1,i,i,i,-7.3*,34.0%*,i
Cc1cccc(C)c1-n1nnnc1C(C)(C)N1CCN(N=O)CC1,i,i,i,-7.17*,i,i
COc1cccc(NC(=O)c2nc(SC)ncc2Cl)c1,i,i,i,i,.,.
Cn1cc([N+](=O)[O-])c(C(=O)N/N=C/c2cc3c(cc2Br)OCO3)n1,i,i,i,-9.14*,i,i
Cc1ccccc1COC(=O)c1cc([N+](=O)[O-])ccc1N1CCOCC1,i,i,i,i,.,.
